The Kd is the free concentration of one partner at which half of the binding sites on the other are occupied at equilibrium, for simple one-to-one binding.

One assay relates to T1, DRAK2.
T1 construct: gene STK17B

The subject of the next assay is T2, DRAK1.
T2 construct: gene STK17A

The structures appear in SMILES notation.
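Note: kd values determined as follow-up on hits from a single-replicate KINOMEscan panel screen.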

For the compound `CSc1ccc(-c2cc3ncnc(SCC(=O)O)c3s2)cc1`, the Kd in the assay on DRAK2 is 3.8 nM.
As to `O=C(O)COc1ncnc2cc(-c3ccc4[nH]ncc4c3)sc12`, the results for the equilibrium dissociation constant (Kd) in the assay with DRAK1 and with DRAK2 were 250 nM and 30 nM, respectively.

For the origin of these results see PMC5540273 (PLoS ONE, 2017).
